Data: PubChem BioAssay
Values joined by “and” are separate entries in the source; they are usually repeats but may differ in a detail not shown here. Equal entries are not always repeated. Active and inactive are the calls of the source.

How the values were obtained:
[1] = system: PRMT1 (protein arginine N-methyltransferase 1); assay: small molecules binding arginine methyltransferase PRMT1 – biochemical, small-molecule microarray, 635 nm fluorescence, primary screen (AID 1088); conditions: higher = more signal;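 also: binding of Prmt1 protein to compounds spotted on small-molecule microarray slides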
[2] = growth effects on S. cerevisiae YJM789 – YJM789 clinical isolate, OD600, 24 h, basal, primary screen (AID 1089); conditions: higher = more signal, called active from +8 up or from −8 down;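 also: growth of clinical yeast isolate S. cerevisiae YJM 789 seeded 1000 cells per well; test concentration not given here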
[3] = S. pombe growth modifiers, basal conditions – strain 972, OD600, 24 h, no modulator, primary screen (AID 1090);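 also: basal condition with compound alone and no growth modifier present; test concentration not given here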; conditions: S. pombe 972 growth, higher = more signal, called active from +8 up or from −8 down
[4] = budding yeast growth modifiers under rapamycin – strain BY4716, OD600, 96 h, primary screen (AID 1091); also: test concentration not given here; conditions: S. cerevisiae BY4716 + rapamycin, higher = more signal, called active from +8 up or from −8 down
[5] = biological target: Torsin-1A-interacting protein 2 (Homo sapiens) (UniProt Q8NFQ8); assay: small molecules binding lysate-expressed LULL1 – cell lysate, human LULL1 lysate, 635/667 nm fluorescence, primary screen (AID 1092); conditions: small-molecule microarray, hLULL1 lysate binding, 635 nm fluorescence; higher = more signal;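 also: probe is lysate of COS7 cells overexpressing human LULL1; score merges per-feature 667 nm fluorescence with signal-to-noise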
[6] = optical density change of DRC41 E. coli – strain DRC41, OD650, 24 h, E. coli filamentation project, primary screen (AID 1093);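 also: MC1000 strain lacking acrAB efflux and sulA so SOS filamentation is blocked; test concentration not given here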; conditions: E. coli DRC41 growth, higher = more signal, called active from +8 up or from −8 down
[7] = probe aLefty2 binding to arrayed compounds – biochemical, biotinylated probe, 635/667 nm fluorescence, primary screen (AID 1094); conditions: small-molecule microarray, higher = more signal;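 also: score merges spot fluorescence near 667 nm with spot signal-to-noise ratio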
[8] = system: Noggin (protein binding on small-molecule microarray); assay: small molecules binding Noggin protein – biochemical, 635/667 nm fluorescence, primary screen (AID 1095); conditions: 635 nm fluorescence, higher = more signal;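 also: score merges 667 nm feature fluorescence with signal to noise over triplicate slides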
[9] = biological target: Neurogenic locus notch homolog protein 3 (Homo sapiens) (UniProt Q9UM47); assay: small molecules binding NOTCH3 protein – biochemical, 635/667 nm fluorescence, primary screen (AID 1096); conditions: small-molecule microarray, 635 nm fluorescence, higher = more signal
[10] = probe aEGFR binding to arrayed compounds – biochemical, biotinylated probe, 635/667 nm fluorescence, primary screen (AID 1097); conditions: small-molecule microarray, higher = more signal;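 also: probe is a biotinylated anti-EGFR antibody binding compounds printed on slides; score combines fluorescence near 667 nm and signal to noise of each spot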
[11] = system: Plasmodium falciparum Sir2 (PF13_0152, Sir2A); assay: Plasmodium falciparum Sir2A binding compounds – biochemical, small-molecule microarray, 635 nm fluorescence, primary screen (AID 1098); conditions: fluorescence 635 nm, higher = more signal;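 also: score merges spot fluorescence intensity with its signal-to-noise ratio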
[12] = probe aDKK1 binding to arrayed compounds – biochemical, biotinylated probe, 635/667 nm fluorescence, primary screen (AID 1099); conditions: small-molecule microarray, higher = more signal;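 also: score merges 667nm spot fluorescence with signal to noise across triplicate slides; reference of the scale not given here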
[13] = probe aCHRDL2 binding to arrayed compounds – biochemical, biotinylated probe, 635/667 nm fluorescence, primary screen (AID 1100); conditions: small-molecule microarray, higher = more signal
[14] = change in splice reporter luminescence, either direction, cell-based, HEK293, spliceosome inhibition project, primary screen (AID 1101); conditions: HEK293 splicing luciferase reporter, 24 h, higher = more signal, called active from +8 up or from −8 down;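 also: HEK293 cells carrying a splicing-competent luciferase reporter gene; test concentration not given here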
[15] = biological target: Fibroblast growth factor 10 (Homo sapiens) (UniProt O15520); assay: compounds binding fibroblast growth factor 10 – biochemical, small-molecule microarray, 635 nm fluorescence, primary screen (AID 1102); conditions: FGF10 binding, fluorescence 635 nm, higher = more signal
[16] = system: glycogen synthase kinase-3 (GSK3A per assay name; protocol says GSK3B); assay: compounds binding glycogen synthase kinase-3 – biochemical, small-molecule microarray, 635 nm fluorescence, GSK3A, primary screen (AID 1103); conditions: fluorescence 635 nm, higher = more signal; also: the record names both GSK3A and GSK3B
[17] = biological target: Epidermal growth factor receptor (Homo sapiens) (UniProt P00533); assay: compounds binding epidermal growth factor receptor – biochemical, small-molecule microarray, 635 nm fluorescence, primary screen (AID 1104); conditions: EGFR binding, higher = more signal;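 also: score merges 667 nm emission intensity with spot signal to noise over triplicate slides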
[18] = biological target: Follistatin-related protein 3 (Homo sapiens) (UniProt O95633); assay: compounds binding follistatin-related protein 3 – biochemical, small-molecule microarray, 635 nm fluorescence, primary screen (AID 1105); conditions: FSTL3 binding, higher = more signal;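 also: score merges emission near 667 nm and signal to noise per printed spot across three slides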
[19] = biological target: Dickkopf-related protein 1 (Homo sapiens) (UniProt O94907); assay: small molecules binding DKK1 protein – biochemical, small-molecule microarray, 635 nm fluorescence scan, primary screen (AID 1106); conditions: higher = more signal;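 also: score merges emission near 667 nm with signal to noise over three replicate slides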
[20] = system: Inhibin beta A chain (activin A); assay: small molecules binding activin A – biochemical, small-molecule microarray, 635 nm fluorescence scan, primary screen (AID 1107); conditions: INHBA, higher = more signal;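 also: mouse activin A protein probed at 4.33 µg/mL on printed slides; score merges bound-protein fluorescence near 667 nm with spot signal-to-noise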

Sequence of Epidermal growth factor receptor (Homo sapiens) (P00533 whole entry, looked up): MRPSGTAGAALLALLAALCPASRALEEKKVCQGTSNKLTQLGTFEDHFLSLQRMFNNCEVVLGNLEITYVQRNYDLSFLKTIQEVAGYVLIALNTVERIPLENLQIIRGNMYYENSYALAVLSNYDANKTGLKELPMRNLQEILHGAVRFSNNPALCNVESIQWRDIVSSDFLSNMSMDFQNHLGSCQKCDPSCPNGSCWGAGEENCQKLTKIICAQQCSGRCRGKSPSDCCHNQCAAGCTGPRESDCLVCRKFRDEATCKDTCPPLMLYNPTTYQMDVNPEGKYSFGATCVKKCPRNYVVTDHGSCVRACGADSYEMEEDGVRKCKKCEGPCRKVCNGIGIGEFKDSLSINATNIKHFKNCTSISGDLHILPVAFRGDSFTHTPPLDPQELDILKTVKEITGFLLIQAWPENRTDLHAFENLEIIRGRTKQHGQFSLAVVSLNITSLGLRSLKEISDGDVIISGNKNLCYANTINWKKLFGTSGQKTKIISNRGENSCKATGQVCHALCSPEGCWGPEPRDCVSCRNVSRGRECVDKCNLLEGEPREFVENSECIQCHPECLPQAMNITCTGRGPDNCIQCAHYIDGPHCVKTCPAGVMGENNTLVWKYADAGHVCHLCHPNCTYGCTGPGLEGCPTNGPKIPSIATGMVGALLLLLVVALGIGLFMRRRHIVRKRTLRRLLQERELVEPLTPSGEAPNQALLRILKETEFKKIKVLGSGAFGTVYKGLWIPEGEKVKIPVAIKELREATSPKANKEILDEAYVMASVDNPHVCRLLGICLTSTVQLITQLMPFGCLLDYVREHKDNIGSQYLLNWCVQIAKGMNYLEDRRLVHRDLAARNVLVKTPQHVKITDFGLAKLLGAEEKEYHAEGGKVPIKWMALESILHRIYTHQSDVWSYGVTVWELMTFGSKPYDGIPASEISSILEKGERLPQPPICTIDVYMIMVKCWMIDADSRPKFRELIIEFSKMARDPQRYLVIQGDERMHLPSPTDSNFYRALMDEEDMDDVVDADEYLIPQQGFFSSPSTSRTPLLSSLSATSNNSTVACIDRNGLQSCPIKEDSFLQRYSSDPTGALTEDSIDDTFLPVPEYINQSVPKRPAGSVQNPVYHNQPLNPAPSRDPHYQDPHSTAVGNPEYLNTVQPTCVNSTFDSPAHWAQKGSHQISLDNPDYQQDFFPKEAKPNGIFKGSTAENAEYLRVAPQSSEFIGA
Sequence of Fibroblast growth factor 10 (Homo sapiens) (O15520 whole entry, looked up): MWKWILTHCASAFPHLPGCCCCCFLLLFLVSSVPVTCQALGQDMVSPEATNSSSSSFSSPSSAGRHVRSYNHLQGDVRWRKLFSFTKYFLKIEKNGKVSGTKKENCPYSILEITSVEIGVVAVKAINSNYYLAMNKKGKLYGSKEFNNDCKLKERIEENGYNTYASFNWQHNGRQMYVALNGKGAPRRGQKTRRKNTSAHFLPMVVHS
Sequence of Torsin-1A-interacting protein 2 (Homo sapiens) (Q8NFQ8 whole entry, looked up): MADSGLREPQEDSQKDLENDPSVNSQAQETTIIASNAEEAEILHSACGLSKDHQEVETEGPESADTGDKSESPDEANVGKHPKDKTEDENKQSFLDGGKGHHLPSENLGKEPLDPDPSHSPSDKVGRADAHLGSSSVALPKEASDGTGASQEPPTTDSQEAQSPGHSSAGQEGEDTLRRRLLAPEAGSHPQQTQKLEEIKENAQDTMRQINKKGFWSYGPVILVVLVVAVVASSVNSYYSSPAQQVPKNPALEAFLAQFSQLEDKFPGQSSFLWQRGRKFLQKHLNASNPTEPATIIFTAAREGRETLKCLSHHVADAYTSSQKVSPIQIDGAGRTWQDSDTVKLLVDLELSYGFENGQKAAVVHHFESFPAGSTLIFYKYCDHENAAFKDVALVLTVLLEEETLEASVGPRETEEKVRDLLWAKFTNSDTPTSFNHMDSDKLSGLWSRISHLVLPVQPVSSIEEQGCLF
Sequence of Follistatin-related protein 3 (Homo sapiens) (O95633 whole entry, looked up): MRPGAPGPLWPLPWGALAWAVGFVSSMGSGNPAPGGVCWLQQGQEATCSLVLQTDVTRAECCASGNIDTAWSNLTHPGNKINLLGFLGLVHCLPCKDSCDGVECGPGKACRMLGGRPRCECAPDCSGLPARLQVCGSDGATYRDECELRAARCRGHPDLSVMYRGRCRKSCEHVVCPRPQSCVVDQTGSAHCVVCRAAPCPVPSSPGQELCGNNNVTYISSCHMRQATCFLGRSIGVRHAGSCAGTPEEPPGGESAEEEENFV
Sequence of Neurogenic locus notch homolog protein 3 (Homo sapiens) (Q9UM47 whole entry, looked up): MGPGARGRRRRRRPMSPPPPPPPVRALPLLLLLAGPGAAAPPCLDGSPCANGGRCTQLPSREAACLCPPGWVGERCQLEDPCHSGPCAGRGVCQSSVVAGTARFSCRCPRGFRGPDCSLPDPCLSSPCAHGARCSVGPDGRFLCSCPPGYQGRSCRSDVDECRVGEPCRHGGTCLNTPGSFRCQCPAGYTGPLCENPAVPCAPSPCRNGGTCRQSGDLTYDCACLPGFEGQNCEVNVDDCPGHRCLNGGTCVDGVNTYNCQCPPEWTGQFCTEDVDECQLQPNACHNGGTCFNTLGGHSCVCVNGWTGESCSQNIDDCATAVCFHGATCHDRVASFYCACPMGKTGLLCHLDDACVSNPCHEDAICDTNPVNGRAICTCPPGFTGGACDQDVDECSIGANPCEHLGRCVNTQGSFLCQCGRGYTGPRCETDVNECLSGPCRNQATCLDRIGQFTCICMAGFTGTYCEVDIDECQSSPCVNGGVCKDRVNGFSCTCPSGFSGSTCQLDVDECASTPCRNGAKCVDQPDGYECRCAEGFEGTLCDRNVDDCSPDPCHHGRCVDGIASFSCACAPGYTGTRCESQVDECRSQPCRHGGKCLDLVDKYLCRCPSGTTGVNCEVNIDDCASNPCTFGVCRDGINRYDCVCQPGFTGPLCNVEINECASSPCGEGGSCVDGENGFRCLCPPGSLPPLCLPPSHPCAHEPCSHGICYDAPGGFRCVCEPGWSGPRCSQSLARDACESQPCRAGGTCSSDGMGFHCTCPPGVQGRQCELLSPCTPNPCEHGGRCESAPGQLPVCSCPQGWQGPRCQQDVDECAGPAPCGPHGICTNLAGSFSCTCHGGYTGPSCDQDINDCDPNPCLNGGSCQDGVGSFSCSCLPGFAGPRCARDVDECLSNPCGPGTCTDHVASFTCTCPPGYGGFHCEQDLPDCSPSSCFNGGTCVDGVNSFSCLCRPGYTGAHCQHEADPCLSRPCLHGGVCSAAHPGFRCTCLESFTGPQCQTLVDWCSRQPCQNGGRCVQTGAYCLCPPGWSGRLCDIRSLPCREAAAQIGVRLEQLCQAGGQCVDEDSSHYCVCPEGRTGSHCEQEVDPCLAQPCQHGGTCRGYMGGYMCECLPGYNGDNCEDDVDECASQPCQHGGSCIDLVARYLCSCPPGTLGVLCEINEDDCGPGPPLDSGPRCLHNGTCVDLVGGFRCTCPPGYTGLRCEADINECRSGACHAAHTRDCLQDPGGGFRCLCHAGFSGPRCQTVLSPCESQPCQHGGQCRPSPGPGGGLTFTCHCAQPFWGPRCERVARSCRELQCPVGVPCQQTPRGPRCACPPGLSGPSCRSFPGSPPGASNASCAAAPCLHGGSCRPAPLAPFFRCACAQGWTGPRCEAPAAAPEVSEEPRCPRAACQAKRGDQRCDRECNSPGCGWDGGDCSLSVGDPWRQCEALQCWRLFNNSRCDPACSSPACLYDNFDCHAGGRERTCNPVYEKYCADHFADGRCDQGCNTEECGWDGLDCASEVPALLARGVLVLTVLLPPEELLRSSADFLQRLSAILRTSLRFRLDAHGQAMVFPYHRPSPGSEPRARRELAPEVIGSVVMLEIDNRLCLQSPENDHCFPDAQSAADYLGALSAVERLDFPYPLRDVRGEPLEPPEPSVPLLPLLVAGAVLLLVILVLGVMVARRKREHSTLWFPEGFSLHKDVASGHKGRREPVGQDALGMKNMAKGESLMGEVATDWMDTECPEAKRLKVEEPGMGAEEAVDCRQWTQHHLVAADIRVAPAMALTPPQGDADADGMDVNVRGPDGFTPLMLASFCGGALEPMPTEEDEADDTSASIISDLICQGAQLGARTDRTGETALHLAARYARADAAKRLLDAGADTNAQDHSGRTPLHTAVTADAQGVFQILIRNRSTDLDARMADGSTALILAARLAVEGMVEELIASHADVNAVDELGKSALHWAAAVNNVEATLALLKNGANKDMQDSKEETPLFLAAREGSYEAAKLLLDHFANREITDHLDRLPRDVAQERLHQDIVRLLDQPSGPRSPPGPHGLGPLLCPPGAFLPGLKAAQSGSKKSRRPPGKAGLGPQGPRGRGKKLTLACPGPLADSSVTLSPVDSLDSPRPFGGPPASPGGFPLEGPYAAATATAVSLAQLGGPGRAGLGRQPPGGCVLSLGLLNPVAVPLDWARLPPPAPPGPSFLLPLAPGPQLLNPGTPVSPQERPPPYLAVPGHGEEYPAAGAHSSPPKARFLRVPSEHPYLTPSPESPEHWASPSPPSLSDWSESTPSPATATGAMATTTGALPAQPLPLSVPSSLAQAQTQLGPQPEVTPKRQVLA
Sequence of Dickkopf-related protein 1 (Homo sapiens) (O94907 whole entry, looked up): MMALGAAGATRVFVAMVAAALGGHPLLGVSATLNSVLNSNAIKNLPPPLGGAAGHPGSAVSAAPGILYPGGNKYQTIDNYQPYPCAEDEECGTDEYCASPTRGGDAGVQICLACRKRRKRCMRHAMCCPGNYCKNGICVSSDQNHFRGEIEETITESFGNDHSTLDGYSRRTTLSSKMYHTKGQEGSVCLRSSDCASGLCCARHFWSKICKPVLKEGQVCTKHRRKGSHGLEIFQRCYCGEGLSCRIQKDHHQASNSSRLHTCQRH

Structure (SMILES)	composite z-score [1]	z-score [2]	z-score [3]	z-score [4]	composite z-score [5]	z-score [6]	composite z-score [7]	composite z-score [8]	composite z-score [9]	composite z-score [10]	composite z-score [11]	composite z-score [12]	composite z-score [13]	z-score [14]	composite z-score [15]	composite z-score [16]	composite z-score [17]	composite z-score [18]	composite z-score [19]	composite z-score [20]
COCn1c2ccccc2c2nnc(C(C)=O)nc21	-0.217 and 0.724	-0.405 (inactive) and -0.362 (inactive)	-0.267 (inactive) and -1.08 (inactive)	-0.189 (inactive) and -0.135 (inactive)	-0.0703 and 0.184	-0.35 (inactive) and -0.768 (inactive)	-0.0702 and -0.0137	0.1 and 0.372	-0.007 and 0.307	-0.0398 and -0.123	-0.137 and 0.312	-0.228 and -0.221	-0.42 and -0.408	-0.592 (inactive) and -0.85 (inactive)	0.529 and 0.182	-0.0671 and 0.0307	0.574 and 0.979	0.383 and 0.277	0.808 and 0.152	0.12 and 0.483
COC(=O)C1=C(C)N(Cc2ccccc2)[C@]23O[C@](C(=O)OC)(C(=O)N2[C@@H]1c1ccccc1)[C@H]1C(=O)N(c2ccccc2)C(=O)[C@H]13	0.343 and -0.0383	0.434 (inactive) and 0.397 (inactive)	-0.261 (inactive) and -0.858 (inactive)	-0.558 (inactive) and 0.264 (inactive)	1.14 and 0.69	0.102 (inactive) and 0.185 (inactive)	-0.0812 and -0.0245	0.468 and 0.611	0.649 and 1.11	0.253 and 0.0534	0.224 and 0.295	-0.0965 and 0.134	-0.362 and -0.418	0.0537 (inactive) and -0.654 (inactive)	0.775 and 1.09	0.989 and 0.463	0.367 and 0.392	0.514 and 0.835	0.629 and 0.666	0.111 and -0.155
C[C@@H]1CC[C@H]2C(=O)N3[C@@H](CC[C@@H](C)[C@@H]3c3ccc(-c4ccco4)cc3)C(=O)N2[C@H]1c1ccc(-c2ccco2)cc1	1.56 and 1.49	-0.0519 (inactive) and -0.0158 (inactive)	0.453 (inactive) and -1.28 (inactive)	0.849 (inactive) and -0.324 (inactive)	2.17 and 0.787	0.196 (inactive) and 0.917 (inactive)	0.0935 and 0.525	1.34 and 1.77	1.04 and 1.06	0.0374 and 0.181	1.22 and 1.69	0.289 and 0.596	0.0051 and 1.11	-0.328 (inactive) and -1.24 (inactive)	0.765 and 1.37	1.32 and 1.28	0.737 and 1.7	1.36 and 1.4	1.25 and 1.68	1.01 and 1.92
CCOC(=O)c1ccc(NC(=O)O[C@H]2[C@H](OC(=O)Nc3ccccc3)[C@@H](OC(=O)Nc3ccccc3)[C@@H](OC)O[C@@H]2CO)cc1	1.53 and 1.54	1.77 (inactive) and 1.97 (inactive)	1.07 (inactive) and 1.71 (inactive)	4.37 (inactive) and 7.27 (inactive)	3.22 and 3.23	-0.221 (inactive) and -1 (inactive)	0.244 and 0.0626	0.893 and 0.71	1.02 and 1.08	0.145 and 0.11	1.54 and 1.64	1	0.861 and 0.911	1.59 (inactive) and -0.984 (inactive)	1.13 and 1.42	1.24 and 1.34	0.329 and 0.0234	1.34 and 1.42	0.414 and 0.17	0.375 and 0.563
